Laboratory results published in PubChem BioAssay (NCI).
The panel holds about 83,000 compounds, 20% with a hit somewhere; the sample as a whole holds those more often.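 The endpoint reported here, percent growth, reads 100 for growth as untreated, 0 for no net growth and -100 for all cells dead.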 A number with no mark means an inactive call. The source made the active and inactive calls. The calls were made as follows: active = growth percent below 10; inactive = the rest.

These compounds were tested on NCI-H522 lung (assay: NCI-60 one-dose screen, 48 h (100 = growth as untreated, 0 = no growth, -100 = all killed)). Settings: 10 µM unless noted.

SMILES | growth
Cc1ccc(NC(=O)c2ccc(CN3CCN(C)CC3)cc2)cc1Oc1ccc(-c2[nH]nc3ncnc(N)c23)cc1 | 89.9%
c1ccc(C(c2nc3ncncc3[nH]2)N2CSc3nc4ccccc4n3C2)cc1 (stereo not given) | 98.2%
COc1ccc(Cn2cc3c(c2-c2cc(OC)c(OC)c(OC)c2)CCc2c(CN4CCCC4)noc2-3)cc1 | 28.2%
CC1=CC(=O)C2=C(C)CC(OC(=O)CCc3ccccc3)[C@@H]3[C@H](OC(=O)[C@@H]3C)[C@@H]12 (stereo not given in full) | 77.4%
CCCCCc1ccc(S(=O)(=O)Nc2cccc(-c3csc(NC(=O)CN4CCN(CCO)CC4)n3)c2)cc1 | 89.1%
O=C(Nc1ccc(F)c(F)c1)c1cc(-c2ccc(F)cc2F)ccc1O | -1.71% (active)
COc1c(N2CC3CCCNC3C2)c(F)cc2c(=O)c(C(=O)N/N=C/c3ccc(N(C)C)cc3)cn(C3CC3)c12 (stereo not given) | 73%
CC(=O)C1=C(C)NC(NN)=NC1c1cccc(Cl)c1 (stereo not given) | 97.9%
C=CCn1c(SCC(=O)Nc2ccc(C(=O)/C=C/c3ccc(Br)cc3)cc2)nnc1-c1c[nH]c2ccccc12 | 82.5%
COc1cc(Cn2cc3c(c2)-c2onc(CN4CCCC4)c2CC3)cc(OC)c1OC | 84.2%
O=C1Nc2ccccc2/C1=C/c1ccc(CO)n1-c1ccc(Cl)cc1 | 53.7%
O=C(CSc1nc2ccccc2c(=O)n1-c1ccc(Cl)cc1)N/N=C/c1ccc(N2CCCCC2)cc1 | 88.1%
Cc1ccc(-n2c(/C=C3\C(=O)Nc4ccccc43)ccc2CO)cc1 | 73.6%
NC(=O)c1c(NC(=O)c2ccc(F)cc2F)sc2c1CCC(=O)C2 | 10.2%
CCC(CC)N1C(=O)/C(=c2\sc3n(c2=O)NC2C(N=3)N(CC)C(=O)N2CC)c2ccccc21 (stereo not given) | 62.7%
Clc1cccc(/C=N/Nc2nc(N/N=C/c3cccc(Cl)c3Cl)nc(N3CCCCC3)n2)c1Cl | 76.6%
CCn1c2ccccc2c2cc(-n3nncc3-c3ccccc3)ccc21 | 4.55% (active)
Cc1c(Cl)cccc1S(=O)(=O)Nc1ccc2c(c1)C(=O)N(C1CCC(=O)NC1=O)C2=O (stereo not given) | 94.2%
COc1ccc(NC(=O)CSc2nnc(-c3ccc4nc(-c5ccccc5)[nH]c4c3)o2)cc1 | 94.2%
CCOP(=O)(OCC)OC[C@]12CCC(C)(C)C=C1[C@H]1CC[C@@H]3[C@@]4(C)CC[C@H](OP(=O)(OCC)OCC)C(C)(C)[C@@H]4CC[C@@]3(C)[C@]1(C)CC2 | -59.1% (active)
CCOC(=O)C(=O)CC(=O)N1C(=S)NC(=O)C1CC(C)C (stereo not given) | 100%
COc1cc(Cn2cc3c(c2)-c2onc(CN4CCOCC4)c2CC3)cc(OC)c1OC | 86%
CC/C(=C/c1cc(OC)ccc1O)c1ccc2cc(OC)ccc2[o+]1 | 24.2%
O=C(O)c1ccc(-n2cc(CNc3cc(F)c(F)c(F)c3)c(-c3cccc(F)c3)n2)cc1 | 91.5%
C=CCn1c(SCC(=O)Nc2ccc(C(=O)/C=C/c3cccc([N+](=O)[O-])c3)cc2)nnc1-c1c[nH]c2ccccc12 | 78.9%
